Reference: PubChem BioAssay
A number with no mark means an inactive call. Calls of active or inactive are those of the source. No rule for the calls is given here.

Molecular target: L-lactate dehydrogenase (Plasmodium falciparum (isolate CDC / Honduras)) (UniProt Q27743)
Experiment: PfLDH activity inhibition – cell lysate, 3D7 strain, counter-screen for P. falciparum growth inhibition project (AID 2304);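 also: 0% = vehicle and 100% = reference inhibitor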
Details: P. falciparum 3D7 crude extract, LDH APAD/NBT absorbance; at 2 µM; hits give high values

Chain of L-lactate dehydrogenase (Plasmodium falciparum (isolate CDC / Honduras)) (Q27743 whole entry, looked up): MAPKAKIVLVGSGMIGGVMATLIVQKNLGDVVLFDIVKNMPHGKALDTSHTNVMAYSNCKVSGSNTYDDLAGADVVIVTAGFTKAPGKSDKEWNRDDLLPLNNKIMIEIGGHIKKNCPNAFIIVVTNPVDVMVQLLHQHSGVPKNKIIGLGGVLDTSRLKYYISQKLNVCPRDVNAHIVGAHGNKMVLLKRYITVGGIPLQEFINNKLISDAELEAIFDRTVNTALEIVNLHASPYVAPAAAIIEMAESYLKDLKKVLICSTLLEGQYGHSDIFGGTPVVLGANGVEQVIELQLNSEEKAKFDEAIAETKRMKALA

Structure (SMILES) | inhibition [%]
CCOC(=O)C(CO)NC(=O)c1ccc([N+](=O)[O-])o1 (stereo not given) | 8
COc1ccc2nccc([C@@H](O)CN3CCC(NC(=O)c4cc5ccccc5[nH]4)CC3)c2c1 | -3
COc1ccc(-c2cccc(NC(=O)c3ccc(C#N)cc3)c2)cc1CN1CCCN(C)CC1 | -3
Cc1nccc2c(NC(=O)N[C@@H]3CCN(c4ncc(C(F)(F)F)cc4Br)C3)cccc12 | -4
CN(C)CCOC(=O)C1(O)CCC2CC1C2(C)C (stereo not given) | -9
c1cncc(CCNCc2ccc(-c3cccc(-c4nc5ccccc5[nH]4)c3)cc2)c1 | -2
O=C(Cn1c(=O)cnc2ccccc21)Nc1cccc(C(=O)Nc2cccc(C(F)(F)F)c2)c1 | 3
COc1cc(Nc2nccc(N3CCC(NC(=O)c4cc5ccccc5s4)C3)n2)cc(OC)c1OC (stereo not given) | 2
COc1ccc2ncc(C#N)c(CCN3CCC(NCc4ccc5c(c4)OCCO5)CC3)c2c1 | -4
COc1ccc(-c2cncc3ccc(C(=O)NCc4ccncc4)nc23)cc1 | 0
CC(C)(C)c1ccc(-c2ccccc2CNC(=O)c2cccc(O)c2)cc1 | -2
COc1ccc2nccc([C@@H](O)CN3CCC(NCc4cc5cc([N+](=O)[O-])ccc5[nH]4)CC3)c2c1 | 4
COc1ccc(C=NNc2cc(C)nc3ccccc23)cc1OC | -1
Cc1cc(C(=O)NCc2ccc(-c3c(C)noc3C)cc2)n(-c2ccc(Cl)cc2)n1 | 3
O=C(Nc1cccc(CN2CCCN(Cc3ccc(O)cc3)CC2)c1)c1ccc(-c2ccccc2)cc1 | -8
CC(Cc1ccc(OCCN2CCN(c3cccc(C(F)(F)F)c3)CC2)cc1)NCC(O)c1cccc(C(F)(F)F)c1 (stereo not given) | 0
COC(=O)C(=C(C)C)N1C(=O)[C@@H](NC(=O)OCc2ccccc2)[C@H]1SS[C@@H]1[C@H](NC(=O)OCc2ccccc2)C(=O)N1C(C(=O)OC)=C(C)C | -5
CNCCNCc1ccc(-c2ccc(-c3nc4ccc(F)cc4[nH]3)cc2)cc1 | 4
COCc1nc(N)nc(N)c1-c1ccc(Cl)c(Cl)c1 | -1
O=C(/C=C/c1ccc(Cl)c(Cl)c1)NC1CCC(CN2CCC(c3cc4ccccc4[nH]3)CC2)CC1 (stereo not given) | 1
CC(C)C1=CC(=NOS(=O)(=O)c2ccccc2)C=C(C(C)C)C1=O | -3
c1ccc(-c2ccc(-c3csc(Nc4ccncc4)n3)cc2)cc1 | 3
O=C(Cc1ccc([N+](=O)[O-])cc1)N1CCc2cc3nccc(N4CCN5CCC[C@H]5C4)c3cc21 | -4
CC[C@H]1CN(CCCC(=O)c2ccccc2)CC[C@H]1CCCc1ccnc2ccc(OC(=O)c3ccccc3)cc12 | 1
Cn1cncc1-c1ccc2ncnc(Nc3ccc(OCc4ccccc4)cc3)c2c1 | 1

System: not listed separately
Experiment: inhibition of 3D7 malaria parasite growth – strain 3D7 (AID 2306);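 also: 0% = DMSO wells and 100% = chloroquine plus artemisinin control wells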
Details: P. falciparum 3D7 erythrocytic growth, LDH absorbance, 72 h; at 2 µM; hits give high values

Structure (SMILES) | growth inhibition
Cc1cccc2[nH]c(-c3cccc(-c4ccc(NC(=O)Cc5cnc[nH]5)cc4)c3)nc12 | 101% (active)
Fc1ccc(-c2nc(NCc3cccc(C(F)(F)F)c3)nn2-c2cccc(C(F)(F)F)c2)cc1C(F)(F)F | 90% (active)
Cc1cnc(NC(=O)c2cn(-c3ccccc3)nc2-c2cccs2)s1 | 91% (active)
CCN(CC)CCNC(=O)c1ccc(NC(=O)c2oc3c(Cl)cccc3c2C)cc1 | 98% (active)
COc1ccc(C=C2SC(=O)NC2=Nc2ccccc2)c(OC)c1 | 91% (active)
Cc1cc(N[C@@H](Cc2ccccc2)C(=O)NCCc2ccccc2)nc(NCc2ccccc2C)n1 | 99% (active)
COc1cc(CNCCCCCCNCc2cc(OC)cc3ccccc23)c2ccccc2c1 | 100% (active)
COc1cc(NC(=O)c2c(-c3c(Cl)cccc3Cl)noc2C)c(OC)cc1Cl | 85% (active)
CN1CCN(CC2(Nc3nccc(NCc4ccc(Cl)cc4Cl)n3)CCCCC2)CC1 | 98% (active)
CN(C)CCCNCCS(=O)(=O)c1cccc(Nc2ccc(-c3cccc(N(C)C)c3)cn2)c1 | 98% (active)
COc1cc(SC)c(Br)cc1-c1nc2ccncc2[nH]1 | 91% (active)
Cc1cc(N2CCN(C3CCCCC3)CC2)nc2cccc(O)c12 | 101% (active)
CCCCCCn1c(Sc2ccc(C#N)c([N+](=O)[O-])c2)nnc1-c1ccc(OC)cc1 | 95% (active)
Cc1cc(N[C@@H](Cc2ccccc2)C(=O)NCc2cccs2)nc(NCCOc2ccccc2)n1 | 93% (active)
C(=N\Nc1nccc2sc(-c3cccnc3)cc12)/c1ccncc1 | 101% (active)
CCOC(=O)C(CO)NC(=O)c1ccc([N+](=O)[O-])o1 (stereo not given) | 96% (active)
COc1ccc2nccc([C@@H](O)CN3CCC(NC(=O)c4cc5ccccc5[nH]4)CC3)c2c1 | 96% (active)
COc1ccc(-c2cccc(NC(=O)c3ccc(C#N)cc3)c2)cc1CN1CCCN(C)CC1 | 101% (active)
Cc1nccc2c(NC(=O)N[C@@H]3CCN(c4ncc(C(F)(F)F)cc4Br)C3)cccc12 | 96% (active)
CN(C)CCOC(=O)C1(O)CCC2CC1C2(C)C (stereo not given) | 95% (active)

Structure (SMILES) | growth inhibition
c1cncc(CCNCc2ccc(-c3cccc(-c4nc5ccccc5[nH]4)c3)cc2)c1 | 102% (active)
O=C(Cn1c(=O)cnc2ccccc21)Nc1cccc(C(=O)Nc2cccc(C(F)(F)F)c2)c1 | 90% (active)
COc1cc(Nc2nccc(N3CCC(NC(=O)c4cc5ccccc5s4)C3)n2)cc(OC)c1OC (stereo not given) | 96% (active)
COc1ccc2ncc(C#N)c(CCN3CCC(NCc4ccc5c(c4)OCCO5)CC3)c2c1 | 96% (active)
COc1ccc(-c2cncc3ccc(C(=O)NCc4ccncc4)nc23)cc1 | 100% (active)
CC(C)(C)c1ccc(-c2ccccc2CNC(=O)c2cccc(O)c2)cc1 | 99% (active)
COc1ccc2nccc([C@@H](O)CN3CCC(NCc4cc5cc([N+](=O)[O-])ccc5[nH]4)CC3)c2c1 | 99% (active)
COc1ccc(C=NNc2cc(C)nc3ccccc23)cc1OC | 91% (active)
Cc1cc(C(=O)NCc2ccc(-c3c(C)noc3C)cc2)n(-c2ccc(Cl)cc2)n1 | 100% (active)
O=C(Nc1cccc(CN2CCCN(Cc3ccc(O)cc3)CC2)c1)c1ccc(-c2ccccc2)cc1 | 100% (active)
CC(Cc1ccc(OCCN2CCN(c3cccc(C(F)(F)F)c3)CC2)cc1)NCC(O)c1cccc(C(F)(F)F)c1 (stereo not given) | 97% (active)
COC(=O)C(=C(C)C)N1C(=O)[C@@H](NC(=O)OCc2ccccc2)[C@H]1SS[C@@H]1[C@H](NC(=O)OCc2ccccc2)C(=O)N1C(C(=O)OC)=C(C)C | 97% (active)
CNCCNCc1ccc(-c2ccc(-c3nc4ccc(F)cc4[nH]3)cc2)cc1 | 98% (active)
COCc1nc(N)nc(N)c1-c1ccc(Cl)c(Cl)c1 | 84% (active)
O=C(/C=C/c1ccc(Cl)c(Cl)c1)NC1CCC(CN2CCC(c3cc4ccccc4[nH]3)CC2)CC1 (stereo not given) | 96% (active)
CC(C)C1=CC(=NOS(=O)(=O)c2ccccc2)C=C(C(C)C)C1=O | 92% (active)
c1ccc(-c2ccc(-c3csc(Nc4ccncc4)n3)cc2)cc1 | 101% (active)
O=C(Cc1ccc([N+](=O)[O-])cc1)N1CCc2cc3nccc(N4CCN5CCC[C@H]5C4)c3cc21 | 95% (active)
CC[C@H]1CN(CCCC(=O)c2ccccc2)CC[C@H]1CCCc1ccnc2ccc(OC(=O)c3ccccc3)cc12 | 83% (active)
Cn1cncc1-c1ccc2ncnc(Nc3ccc(OCc4ccccc4)cc3)c2c1 | 101% (active)
